Assay outcomes: PubChem BioAssay, Sanford-Burnham Center for Chemical Genomics
An excerpt weighted towards active compounds, which were near 2% of everything screened.
APOBEC3A inh: blocks human APOBEC3A ssDNA deamination. recombinant A3A, FAM/TAMRA ssDNA deamination fluorescence. inhibition, % at 20 µM. actives 0.41% (n = 330,000);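 active = at least 40% inhibition at 20 µM here, with at most 30% in a related deaminase screen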;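 also: plate controls were A3A with DMSO for no effect and wells lacking A3A enzyme for full effect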
NPR1 activator: GC-A (human) enzyme activation; activation, % at 10 µM; AID 1671463; HEK293 GC-A cells, cGMP TR-FRET, EC30 ANP; 0% at EC30 ANP, 100% saturating ANP; actives 0.14% (n = 370,000); P16066; in the data active = activation above about 40%
PfG6PD inh: PfG6PD (Plasmodium falciparum) enzyme inhibition; PfGluPho enzyme, NADPH resazurin-diaphorase fluorescence; inhibition, % at 20 µM; actives 0.78% (n = 350,000);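 active = inhibition reaching at least a set limit at 20 µM in the primary screen, cut at about 59% in these data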;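 also: 0% = DMSO wells with substrate and 100% = DMSO wells lacking glucose-6-phosphate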
A3G deaminase: APOBEC3G (human) deaminase inhibition; recombinant A3G, ssDNA deamination FAM/TAMRA fluorescence; inhibition, % at 20 µM; actives 0.28% (n = 330,000);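 active = inhibition of at least 40% at 20 µM, with no more than 30% in the related APOBEC3A deaminase screen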;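 also: plate controls were DMSO wells with A3G for no effect and wells lacking A3G enzyme for full effect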
Neddyl block: blocks human cullin neddylation | TR-FRET cullin neddylation, biochemical | inhibition, % at 25 µM | actives 0.58% (n = 360,000) | P61081+Q13564; in the data active = inhibition above about 36%
Target sequence (P61081 whole entry, looked up): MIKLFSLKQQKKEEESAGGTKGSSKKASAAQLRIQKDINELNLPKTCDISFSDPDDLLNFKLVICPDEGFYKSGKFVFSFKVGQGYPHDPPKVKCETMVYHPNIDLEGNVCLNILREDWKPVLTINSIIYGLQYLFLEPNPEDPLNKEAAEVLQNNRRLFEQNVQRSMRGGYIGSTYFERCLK
Target sequence (Q13564 whole entry, looked up): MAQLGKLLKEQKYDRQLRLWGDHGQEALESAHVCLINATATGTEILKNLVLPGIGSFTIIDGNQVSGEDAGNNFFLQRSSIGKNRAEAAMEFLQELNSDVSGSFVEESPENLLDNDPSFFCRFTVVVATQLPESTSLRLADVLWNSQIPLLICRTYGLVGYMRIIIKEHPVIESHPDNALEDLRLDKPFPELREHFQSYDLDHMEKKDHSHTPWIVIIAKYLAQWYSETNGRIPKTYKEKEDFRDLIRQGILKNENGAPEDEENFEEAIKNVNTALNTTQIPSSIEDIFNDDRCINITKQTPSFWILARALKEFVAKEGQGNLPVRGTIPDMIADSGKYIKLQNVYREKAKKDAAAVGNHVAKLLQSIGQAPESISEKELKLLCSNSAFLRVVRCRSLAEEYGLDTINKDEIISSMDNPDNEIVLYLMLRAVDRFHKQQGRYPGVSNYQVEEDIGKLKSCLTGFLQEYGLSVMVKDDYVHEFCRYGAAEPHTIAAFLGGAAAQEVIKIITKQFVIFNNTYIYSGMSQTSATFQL
GC-B act: GC-B (human) receptor activation; activation, % at 10 µM; P20594; HEK293-GC-B cells, CNP EC30, cGMP TR-FRET; 0% at EC30 CNP, 100% saturating CNP; AID 1920062; actives 0.11% (n = 370,000);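 active = activation at 10 µM reaching about 35% in either raw or pattern-adjusted values, limit read from the data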
Numbers without * were called inactive; / = no result given.

SMILES | APOBEC3A inh | NPR1 activator | PfG6PD inh | A3G deaminase | Neddyl block | GC-B act
CCN(CC)S(=O)(=O)c1ccc(O)c(NC(=O)c2cc(-c3cc(OC)c(OC)c(OC)c3)nc3ccccc23)c1 | -1 | / | 33 | 27 | 38* | /
COc1cc(C(=O)Nc2sc3c(c2C(=O)NCc2ccco2)CCCC3)cc(OC)c1OC | 1 | 29 | 6 | 1 | -50 | 41*
CCCCOc1ccc(C(=O)N2CCN(c3ccc(N4CCOCC4)nn3)CC2)cc1 | 1 | 3 | -1 | 9 | 63* | -3
Cc1cc(=O)[nH]c(SCC(=O)Nc2ccc(C(=O)O)cc2)n1 | 3 | 0 | -17 | 3 | 0 | 3
COC(=O)c1cc2c(c3c4cc(OC)ccc4n(S(=O)(=O)c4ccc(OC)cc4)c13)C(=O)N(Cc1ccco1)C2 | / | -5 | / | / | / | -9
COc1ccc(NC(=O)c2cc(-c3cc(Cl)ccc3C)n[nH]2)c(OC)c1 | / | 4 | / | / | -3 | 0
CCC(NC(=O)Cc1cccs1)c1ccccc1 (configuration not stated) | -2 | 1 | -13 | -4 | -8 | 68*
COc1cccc(N2CCN(c3ncnc4c3[nH]c3ccc(F)cc34)CC2C)c1 (configuration not stated) | -2 | -1 | 14 | -3 | 39* | 0
Cc1cc(NC(=O)CSc2nc3c([nH]c4ccccc43)c(=O)n2-c2cccc(C(F)(F)F)c2)no1 | / | / | -16 | / | -5 | /
CC(C)CCn1cnc2c(c1=O)c1nc3ccccc3nc1n2Cc1ccc2c(c1)OCO2 | / | 39 | -34 | / | 24 | 50*
Cc1ccccc1NC(=O)N(C)[C@H]1C[C@H]2c3[nH]c4c(-c5ccc6c(c5)OCO6)cccc4c3CCN2C[C@H]1[C@H](C)O | / | -4 | / | / | / | -7
O=C(CCSC1=NCCCN1)c1ccc(F)cc1 | / | 78* | 36 | / | -15 | -1
CCOC(=O)N1CCN(C(=O)CSCC(=O)Nc2nc(-c3ccc(Cl)s3)cs2)CC1 | 2 | 42* | -11 | -3 | -17 | -7
COc1cccc(Nc2nc3ccccc3nc2NS(=O)(=O)c2ccc(NC(C)=O)cc2)c1 | -2 | / | -6 | -4 | 51* | /
Nc1c(C(O)(C(F)(F)F)C(F)(F)F)cc(C(O)(C(F)(F)F)C(F)(F)F)c2ccccc12 | 3 | / | -1 | 1 | 40* | /
CCN1CCN(c2ccc(S(=O)(=O)N3CCOCC3)cc2NC(=O)/C=C/c2ccc(C)cc2)CC1 | 2 | -7 | 10 | -1 | -3 | -5
COc1cccc(Nc2nc3ccccc3n3nnnc23)c1 | -2 | -4 | -5 | -5 | 44* | -2
OCCN1CCN(c2ncnc3sc4c(c23)CCCC4)CC1 | 2 | 3 | 10 | -2 | 1 | -6
Cc1ccc(-c2ccc(CCC(=O)O)n2CC(=O)O)cc1 | 8 | / | -1 | 5 | 42* | /
O=C(COC(=O)CSc1nnc(-c2ccc(Cl)cc2)o1)NCc1ccc2c(c1)OCO2 | 3 | 63* | -5 | 2 | -10 | 4
CCN(CC)Cc1cc(O)c(CN(CC)CC)cc1O | / | 6 | 76* | / | 32 | -1
CC(=O)ON=C1C=CC(=C(C#N)c2ccccc2)C=C1 | / | 6 | / | / | 3 | 0
CCc1ccc(S(=O)(=O)/N=C2\C=C(NS(=O)(=O)c3ccccc3)C(=O)c3ccccc32)cc1 | 0 | 1 | 24 | -5 | -20 | -1
c1ccc(-c2cc(-c3nnc4sc(Cc5cccs5)nn34)[nH]n2)cc1 | / | 6 | / | / | / | -7
Cc1cccc(NC(=O)Nc2c(-c3ccc(C(F)(F)F)cc3)nc3ncccn23)c1 | / | 2 | / | / | / | 6
SMILES | APOBEC3A inh | NPR1 activator | PfG6PD inh | A3G deaminase | Neddyl block | GC-B act
COCCn1c(SCC(=O)Nc2ccc(F)cc2F)nc2c([nH]c3ccccc32)c1=O | 1 | 5 | -13 | -3 | 11 | -1
Nc1nc2c(ncn2[C@@H]2O[C@H](C(=O)N[C@@H](Cc3ccccc3)C(=O)NCC3CCCCC3)[C@@H](O)[C@H]2O)c(=O)[nH]1 | / | 4 | / | / | / | 3
Cc1ccc(-c2nnc(SCC(=O)Nc3ccc4c(c3)OCCO4)n2-c2ccc(Cl)cc2)cc1 | / | -2 | / | / | / | 2
CC(=O)N[C@H]1C[C@@H]2O[C@H](CO)CC[C@@H]2O[C@@H]1CCc1ccc(-c2ccc(F)cc2)cc1 | / | 33 | / | / | / | 3
O=C(O)CSc1cc(NS(=O)(=O)c2ccc(Br)cc2)c2ccccc2c1O | / | 1 | 100* | / | -37 | 0
COC(=O)c1ccc(-c2nc3cc(Cl)c(N)cc3s2)cc1 | -3 | 51* | 36 | -5 | / | 12
COC[C@H]1CCCN1c1ccc2c(c1)O[C@H]1CCN(C1)S2(=O)=O | / | 3 | / | / | / | 5
CCOC(=O)C1=C(C)N=c2s/c(=C/c3ccc(OCC(=O)O)c(OC)c3)c(=O)n2C1c1ccc(Cl)cc1 (configuration not stated) | 0 | -2 | -6 | -3 | 65* | -5
O=C(N=C1N(CC2CC2)CC2(C=C3CCCCC3n3c(=O)n(-c4ccccc4)c(=O)n32)N1C(=O)OCc1ccccc1)c1ccccc1 (configuration not stated) | / | -15 | / | / | / | -12
COC(=O)C[C@@H]1CC[C@@H]2[C@H](COc3ccc(NC(=O)c4ccc(F)c(F)c4)cc3C(=O)N2C)O1 | / | 3 | / | / | / | 8
N#CC(C#N)=C1C=CC=CN1/C(=C\c1ccco1)C(=O)c1ccc(Br)cc1 | / | 7 | 59* | / | / | -1
CC(C)(C)c1ccc(-c2nnc(SCC(=O)Nc3cccc4ccccc34)n2Cc2ccco2)cc1 | / | -2 | / | / | / | 8
C#CCOCCOCCOCCNc1nc(N2CCN(C(=O)CCCCCCCCCCNC(=O)[C@H](CCCCN)n3cc(CCO)nn3)CC2)nc(N2CCN(C(=O)CCCCCCCCCCNC(=O)[C@H](CCCN=C(N)N)n3cc(C[C@@H](C)CC)nn3)CC2)n1 | -2 | / | 62* | -5 | -13 | /
Cc1ccc(C)c(N(CC(=O)NC2CCCCC2)C(=O)c2snc(C(N)=O)c2N)c1 | -3 | -2 | 14 | -7 | / | 8
C/C(Cl)=C\Cn1c(Nc2ccccc2)nc2c1c(=O)n(C)c(=O)n2C | 1 | 62* | 6 | -2 | 18 | 55*
CCN=C1S/C(=C\c2ccc(Sc3ccc(Cl)cc3)o2)C(=O)N1CC | -2 | 7 | -1 | -4 | 39* | -6
NC(=O)c1c(NC(=O)c2cccc(N3C(=O)CCC3=O)c2)sc2c1CCCCC2 | -2 | 0 | 4 | -6 | 52* | 1
Oc1ccccc1-c1n[nH]c(=S)n1Cc1ccco1 | -2 | 3 | 34 | 41* | 15 | -6
C=Cc1ncc(OC)c2c1[nH]c1ccccc12 | -3 | / | 20 | 4 | 58* | /
CCc1oc(C(=O)O)cc1CN(CC)CC | 1 | 3 | -4 | 1 | -1 | 6
C[C@H](O)[C@@H]1C(=O)N2CCc3c([nH]c4c(-c5ccc6c(c5)OCO6)cccc34)[C@@H]2C[C@@H]1N(C)C(=O)c1ccccc1F | / | -5 | / | / | / | -10
Oc1ccc(N=Cc2ccc(-c3cccs3)s2)cc1 | 2 | -6 | 72* | 7 | / | -9
COc1ccc(-c2cc(C(=O)NN=Cc3ccc(C)s3)[nH]n2)cc1 | / | -6 | / | / | / | -1
CC(C)(C)n1nnnc1C(c1cc2cc3c(cc2[nH]c1=O)OCCO3)N1CCSCC1 (configuration not stated) | -7 | 1 | -7 | -7 | 47* | 0
